# Experimental data published in the supplement of paper PMC8728848.
# Many of the other results were omitted from the sample, so the strongest signals are more common in it than they were.
# B1: LlpA (Burkholderia cenocepacia) (protein)
# chain: MGSSHHHHHHSSGLVPRGSHKILGSNETLSAGNVVYSDNGQYHLAMQTDGNLVVYGPTGAVWQSQTSGSGGNRAVMQGDGNLVIYRADNTAAWSSKTAHPGAFLAVQDDGNVVIYWPRPAWASNTSDPATQQSAESKYLASGSTMSAGQTVTVAQYMLVFQADGNLVLYKNGGNPIWSTGTQGKGATYAVMQSDGNFVIYAGSTALWSTKTNGANGAQLVLQSDGNLVIYAPTAAWSTKFGLVTAPTSTSTSNNGPGSGICVGVCPPHPLNGNPFSPVGVGTTGLGFPTPGYPGAAF
# How the values were obtained:
# Test in all cases: glycan array binding signal (z-score within array); higher = stronger binding
# Conditions in all cases: glycan notation: IUPAC condensed, linker removed
# [1] = target: Fuc(a1-2)Gal
# Summary of the method: (§1)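 Glycan array data came from 3228 arrays in the Consortium for Functional Glycomics database, and only arrays with an available protein sequence were kept. Glycan names were put into IUPAC-condensed notation, and columns mapping to the same glycan were averaged. The binding signal is a within-array Z-score, averaged across arrays of one protein sequence run at different concentrations or buffers and across linkers. A negative Z-score can be read as non-binding.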
# [2] = target: Fuc(a1-2)Gal(b1-4)GlcNAc(b1-2)Man(a1-3)[Fuc(a1-2)Gal(b1-4)GlcNAc(b1-2)Man(a1-6)]Man(b1-4)GlcNAc(b1-4)GlcNAc
# Summary of the method: as §1
# [3] = target: Fuc(a1-2)Gal6S(b1-3)GlcNAc
# Summary of the method: as §1
# [4] = target: Fuc(a1-2)[Gal(a1-3)]Gal(b1-3)GalNAc
# Summary of the method: as §1
# [5] = target: Fuc(a1-2)[Gal(a1-3)]Gal(b1-3)GalNAc(b1-3)Gal(a1-4)Gal(b1-4)Glc
# Summary of the method: as §1
# [6] = target: Fuc(a1-2)[GalNAc(a1-3)]Gal(b1-3)GalNAc(b1-3)Gal(a1-4)Gal(b1-4)Glc
# Summary of the method: as §1
# [7] = target: Fuc(a1-2)[GalNAc(a1-3)]Gal(b1-4)GlcNAc(b1-3)Gal(b1-4)GlcNAc(b1-3)Gal(b1-4)GlcNAc
# Summary of the method: as §1
# [8] = target: Fuc(a1-3)[Gal(b1-4)]GlcNAc(b1-2)Man(a1-3)[Fuc(a1-3)[Gal(b1-4)]GlcNAc(b1-2)Man(a1-6)]Man(b1-4)GlcNAc(b1-4)[Fuc(a1-6)]GlcNAc
# Summary of the method: as §1
# [9] = target: Fuc(a1-3)[Gal(b1-4)]GlcNAc(b1-3)GalNAc
# Summary of the method: as §1
# [10] = target: Gal(a1-3)Gal(b1-3)GlcNAc(b1-3)GalNAc
# Summary of the method: as §1
# [11] = target: Gal(a1-3)Gal(b1-3)[Fuc(a1-4)]GlcNAc(b1-2)Man(a1-3)[Gal(a1-3)Gal(b1-3)[Fuc(a1-4)]GlcNAc(b1-2)Man(a1-6)]Man(b1-4)GlcNAc(b1-4)GlcNAc
# Summary of the method: as §1
# [12] = target: Gal(a1-3)Gal(b1-4)GlcNAc(b1-6)GalNAc
# Summary of the method: as §1
# [13] = target: Gal(b1-3)GlcNAc(b1-3)Gal(b1-3)GlcNAc
# Summary of the method: as §1
# [14] = target: Gal(b1-3)GlcNAc(b1-3)Gal(b1-4)GlcNAc
# Summary of the method: as §1
# [15] = target: Gal(b1-3)GlcNAc(b1-3)Gal(b1-4)GlcNAc(b1-2)[Gal(b1-3)GlcNAc(b1-3)Gal(b1-4)GlcNAc(b1-6)]Man(a1-6)[Gal(b1-3)GlcNAc(b1-3)Gal(b1-4)GlcNAc(b1-2)Man(a1-3)]Man(b1-4)GlcNAc(b1-4)[Fuc(a1-6)]GlcNAc
# Summary of the method: as §1
# [16] = target: Gal(b1-3)GlcNAc(b1-3)Gal(b1-4)GlcNAc(b1-3)Gal(b1-4)GlcNAc(b1-2)[Gal(b1-3)GlcNAc(b1-3)Gal(b1-4)GlcNAc(b1-3)Gal(b1-4)GlcNAc(b1-6)]Man(a1-6)[Gal(b1-3)GlcNAc(b1-3)Gal(b1-4)GlcNAc(b1-3)Gal(b1-4)GlcNAc(b1-2)Man(a1-3)]Man(b1-4)GlcNAc(b1-4)[Fuc(a1-6)]GlcNAc
# Summary of the method: as §1
# [17] = target: Gal(b1-3)GlcNAc(b1-3)Gal(b1-4)GlcNAc(b1-6)[Gal(b1-3)GlcNAc(b1-3)]Gal(b1-4)Glc
# Summary of the method: as §1
# [18] = target: Gal(b1-3)[Neu5Ac(b2-6)]GalNAc
# Summary of the method: as §1
# [19] = target: Gal(b1-4)GlcNAc(b1-2)Man(a1-3)Man(b1-4)GlcNAc(b1-4)GlcNAc
# Summary of the method: as §1
# [20] = target: Gal(b1-4)GlcNAc(b1-2)[Gal(b1-4)GlcNAc(b1-4)]Man(a1-3)[GlcNAc(b1-4)][Gal(b1-4)GlcNAc(b1-2)[Gal(b1-4)GlcNAc(b1-6)]Man(a1-6)]Man(b1-4)GlcNAc(b1-4)GlcNAc
# Summary of the method: as §1
# [21] = target: Gal(b1-4)GlcNAc(b1-3)Gal(b1-4)GlcNAc(b1-2)Man(a1-3)[Gal(b1-4)GlcNAc(b1-3)Gal(b1-4)GlcNAc(b1-2)Man(a1-6)]Man(b1-4)GlcNAc(b1-4)[Fuc(a1-6)]GlcNAc
# Summary of the method: as §1
# [22] = target: Gal(b1-4)GlcNAc(b1-3)Gal(b1-4)GlcNAc(b1-2)[Gal(b1-4)GlcNAc(b1-3)Gal(b1-4)GlcNAc(b1-6)]Man(a1-6)[Gal(b1-4)GlcNAc(b1-3)Gal(b1-4)GlcNAc(b1-2)Man(a1-3)]Man(b1-4)GlcNAc(b1-4)GlcNAc
# Summary of the method: as §1
# [23] = target: Gal(b1-4)GlcNAc(b1-3)Gal(b1-4)GlcNAc(b1-2)[Gal(b1-4)GlcNAc(b1-3)Gal(b1-4)GlcNAc(b1-6)]Man(a1-6)[Gal(b1-4)GlcNAc(b1-3)Gal(b1-4)GlcNAc(b1-2)Man(a1-3)]Man(b1-4)GlcNAc(b1-4)[Fuc(a1-6)]GlcNAc
# Summary of the method: as §1
# [24] = target: Gal(b1-4)GlcNAc(b1-6)Gal(b1-4)GlcNAc
# Summary of the method: as §1
# [25] = target: Gal(b1-4)GlcNAc(b1-6)[Gal(b1-4)GlcNAc(b1-3)]GalNAc
# Summary of the method: as §1
# [26] = target: Gal3S(b1-4)[Fuc(a1-3)]Glc6S
# Summary of the method: as §1
# [27] = target: Gal3S(b1-4)[Fuc(a1-3)]GlcNAc6S
# Summary of the method: as §1
binder,measurement,setting,value
B1,glycan array binding signal (z-score),[1],1.82
same,glycan array binding signal (z-score),[2],-0.314
same,glycan array binding signal (z-score),[3],0.167
same,glycan array binding signal (z-score),[4],0.017
same,glycan array binding signal (z-score),[5],-0.361
same,glycan array binding signal (z-score),[6],-0.271
same,glycan array binding signal (z-score),[7],1.26
same,glycan array binding signal (z-score),[8],2.08
same,glycan array binding signal (z-score),[9],0.159
same,glycan array binding signal (z-score),[10],-1.16
same,glycan array binding signal (z-score),[11],1.1
same,glycan array binding signal (z-score),[12],0.692
same,glycan array binding signal (z-score),[13],-0.418
same,glycan array binding signal (z-score),[14],-0.526
same,glycan array binding signal (z-score),[15],1.84
same,glycan array binding signal (z-score),[16],0.703
same,glycan array binding signal (z-score),[17],1.7
same,glycan array binding signal (z-score),[18],-0.687
same,glycan array binding signal (z-score),[19],1.84
same,glycan array binding signal (z-score),[20],0.349
same,glycan array binding signal (z-score),[21],2.46
same,glycan array binding signal (z-score),[22],0.339
same,glycan array binding signal (z-score),[23],1.91
same,glycan array binding signal (z-score),[24],-0.14
same,glycan array binding signal (z-score),[25],1.6
same,glycan array binding signal (z-score),[26],1.83
same,glycan array binding signal (z-score),[27],0.427
